Percent Effect data for eleven molecules are collected here from ChEMBL document CHEMBL3988442, “University of Dundee, Small-Polar-MMV Screening Library” (2021).

For some of these results: Results with a measured potency or affinity are listed apart.

Parameters in all cases: scale not given: direction of the effect not stated beside the values
The target in experiment [1] is Protein translocase subunit SecA (Escherichia coli (strain K12)) (UniProt P10408). Kind of experiment: Assay to Identify E. coli SecA ATPase Inhibitors. The experiment is classed as functional. Particulars: 30 µM.
Experiment [2] concerns the target T1, Ubiquitin-activating enzyme e1, putative (Leishmania donovani (strain BPK282A1)) (UniProt E9BSI1).
T1 sequence (whole entry): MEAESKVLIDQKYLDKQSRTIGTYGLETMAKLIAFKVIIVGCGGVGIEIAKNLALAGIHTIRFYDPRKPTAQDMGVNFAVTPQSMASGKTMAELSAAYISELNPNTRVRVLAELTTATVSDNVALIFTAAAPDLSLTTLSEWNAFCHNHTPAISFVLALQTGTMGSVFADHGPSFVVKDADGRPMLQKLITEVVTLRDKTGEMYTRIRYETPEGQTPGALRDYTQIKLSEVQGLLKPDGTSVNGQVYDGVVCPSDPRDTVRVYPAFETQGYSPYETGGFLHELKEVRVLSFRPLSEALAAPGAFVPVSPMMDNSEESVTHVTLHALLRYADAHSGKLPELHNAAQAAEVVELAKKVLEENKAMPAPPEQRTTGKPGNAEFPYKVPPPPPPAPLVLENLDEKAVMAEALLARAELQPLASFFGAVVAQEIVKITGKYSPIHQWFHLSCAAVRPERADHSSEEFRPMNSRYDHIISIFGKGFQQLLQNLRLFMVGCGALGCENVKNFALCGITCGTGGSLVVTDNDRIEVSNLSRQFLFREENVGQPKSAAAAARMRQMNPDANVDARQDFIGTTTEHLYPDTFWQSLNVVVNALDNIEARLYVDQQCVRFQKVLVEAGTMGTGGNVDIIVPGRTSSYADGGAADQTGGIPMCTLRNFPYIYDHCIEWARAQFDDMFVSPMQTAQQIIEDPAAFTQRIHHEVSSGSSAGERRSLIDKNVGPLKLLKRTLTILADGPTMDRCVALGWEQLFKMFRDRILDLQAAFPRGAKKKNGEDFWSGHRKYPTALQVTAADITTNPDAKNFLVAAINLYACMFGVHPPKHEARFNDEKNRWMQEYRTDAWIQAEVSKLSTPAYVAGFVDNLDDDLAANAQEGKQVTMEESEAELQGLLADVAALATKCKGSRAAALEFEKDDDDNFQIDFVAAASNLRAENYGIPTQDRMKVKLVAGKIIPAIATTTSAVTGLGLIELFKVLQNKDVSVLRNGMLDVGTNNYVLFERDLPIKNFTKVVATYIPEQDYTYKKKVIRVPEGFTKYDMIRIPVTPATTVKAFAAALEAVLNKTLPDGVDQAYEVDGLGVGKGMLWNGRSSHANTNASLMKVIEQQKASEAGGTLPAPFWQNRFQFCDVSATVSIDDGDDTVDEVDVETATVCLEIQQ
Nature of the experiment: Leishmania donovani Ubiquitin Activating Enzyme (LdE1). The format is functional. Particulars: 30 µM.

Experiment [3] addresses AMP-activated protein kinase, AMPK (Homo sapiens) (UniProt P54646+O43741+P54619+Q9UGJ0+Q9Y478+Q13131+Q9UGI9). Kind of experiment: AMP-dependent Kinase enzyme assay. An in vitro enzyme assay that detects ADP turnover that is directly proportional to AMPK activity. This uses naive AMPK that is activated during the assay with MK-8722. The format is functional. Particulars: 30 µM.

In experiment [4] the target is Sialic acid-binding Ig-like lectin 9 (Homo sapiens) (UniProt Q9Y336). Nature of the experiment: Hs-Siglec9 ALPHAscreen SOP 20170721. Particulars: 10 µM.
The test system of another experiment is Trypanosoma cruzi. Kind of experiment: Trypanosoma cruzi phosphomannomutase and mannose-1-phosphate guanylyltransferase assay. The format is functional. Particulars: 10 µM.
For experiment [5], the target named is T2, Arginase-2, mitochondrial (Homo sapiens) (UniProt P78540).
T2 sequence (whole entry): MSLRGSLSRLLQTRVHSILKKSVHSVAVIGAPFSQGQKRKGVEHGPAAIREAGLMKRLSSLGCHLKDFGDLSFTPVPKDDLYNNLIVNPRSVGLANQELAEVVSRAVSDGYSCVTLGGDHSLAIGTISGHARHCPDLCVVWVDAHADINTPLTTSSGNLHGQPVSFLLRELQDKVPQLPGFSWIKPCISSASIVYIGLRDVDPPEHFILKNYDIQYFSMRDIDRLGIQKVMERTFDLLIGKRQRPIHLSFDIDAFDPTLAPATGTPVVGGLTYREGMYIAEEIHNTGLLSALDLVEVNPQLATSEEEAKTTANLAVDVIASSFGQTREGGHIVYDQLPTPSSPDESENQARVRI
Nature of the experiment: in vitro enzyme assay to detect the production of urea directly proportional to the activity of Arginase II. Also: in the data most compounds retested in dose-response had high values. The format is functional. Particulars: 33.3 µM.

For experiment [6], the target named is T3, Proteasome subunit beta (Trypanosoma cruzi) (UniProt O96673).
T3 sequence (whole entry): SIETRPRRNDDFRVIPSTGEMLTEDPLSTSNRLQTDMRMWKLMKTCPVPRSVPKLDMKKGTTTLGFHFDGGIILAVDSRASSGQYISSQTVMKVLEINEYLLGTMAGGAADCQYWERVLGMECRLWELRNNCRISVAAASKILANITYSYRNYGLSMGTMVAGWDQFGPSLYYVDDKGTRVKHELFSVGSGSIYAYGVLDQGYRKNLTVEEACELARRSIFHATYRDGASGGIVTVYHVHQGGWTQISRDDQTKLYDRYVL
Nature of the experiment: Trypanosoma cruzi proteasome chymotrypsin-like activity (TcProtChymo) assay. Also: in the data most compounds retested in dose-response had high values. The format is functional. Particulars: 9.37 µM.

The species entered for another experiment is Homo sapiens. Nature of the experiment: To identify inhibition of the IFN signalling (Jak-Stat) pathway via expression of an eGFP reporter gene under the control of an IFN-stimulated response element (ISRE) containing MxA promoter. Particulars: 30 µM. The format is functional.
For experiment [7], the target named is T4, Tyrosyl-tRNA synthetase, putative (Trypanosoma cruzi (strain CL Brener)) (UniProt Q4DSP6).
T4 sequence (whole entry): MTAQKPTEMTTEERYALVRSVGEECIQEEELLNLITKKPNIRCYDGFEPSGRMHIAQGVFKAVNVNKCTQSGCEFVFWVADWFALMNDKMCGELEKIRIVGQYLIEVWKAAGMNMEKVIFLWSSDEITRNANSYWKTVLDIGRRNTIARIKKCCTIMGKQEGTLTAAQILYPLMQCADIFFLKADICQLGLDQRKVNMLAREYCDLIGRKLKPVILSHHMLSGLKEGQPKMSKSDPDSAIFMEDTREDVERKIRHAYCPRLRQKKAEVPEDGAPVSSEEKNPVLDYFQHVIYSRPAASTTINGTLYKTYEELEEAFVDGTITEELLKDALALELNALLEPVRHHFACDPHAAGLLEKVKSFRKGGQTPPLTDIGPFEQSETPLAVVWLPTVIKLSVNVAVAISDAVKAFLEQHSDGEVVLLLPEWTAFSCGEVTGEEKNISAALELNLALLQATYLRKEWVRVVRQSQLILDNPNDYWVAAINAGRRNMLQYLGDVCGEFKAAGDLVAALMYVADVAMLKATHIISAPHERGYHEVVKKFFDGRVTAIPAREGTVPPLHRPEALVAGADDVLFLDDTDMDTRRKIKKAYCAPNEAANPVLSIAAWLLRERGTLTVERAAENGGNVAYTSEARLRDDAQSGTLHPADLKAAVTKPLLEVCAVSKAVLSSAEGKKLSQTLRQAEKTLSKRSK
Nature of the experiment: Trypanosoma cruzi tyrosyl tRNA synthetase (TcYRS) _High Tyrosine SOP. Also: in the data most compounds retested in dose-response had high values. Particulars: 30 µM. The format is functional.

Experiment [8] deals with T4, Tyrosyl-tRNA synthetase, putative (Trypanosoma cruzi (strain CL Brener)). Kind of experiment: Trypanosoma cruzi tyrosyl tRNA synthetase (TcYRS) SOP. The format is functional. Particulars: 30 µM.
The target of experiment [9] is Chromo domain-containing protein 1 (Saccharomyces cerevisiae (strain ATCC 204508 / S288c) (Baker's yeast)) (UniProt P32657). Kind of experiment: ScCHD-1 Enzyme Inhibition Assay. Also: in the data most compounds retested in dose-response had high values. Particulars: 30 µM. The format is functional.
Sequence of Chromo domain-containing protein 1 (Saccharomyces cerevisiae (strain ATCC 204508 / S288c) (Baker's yeast)) (P32657 whole entry, the tested form may be a part): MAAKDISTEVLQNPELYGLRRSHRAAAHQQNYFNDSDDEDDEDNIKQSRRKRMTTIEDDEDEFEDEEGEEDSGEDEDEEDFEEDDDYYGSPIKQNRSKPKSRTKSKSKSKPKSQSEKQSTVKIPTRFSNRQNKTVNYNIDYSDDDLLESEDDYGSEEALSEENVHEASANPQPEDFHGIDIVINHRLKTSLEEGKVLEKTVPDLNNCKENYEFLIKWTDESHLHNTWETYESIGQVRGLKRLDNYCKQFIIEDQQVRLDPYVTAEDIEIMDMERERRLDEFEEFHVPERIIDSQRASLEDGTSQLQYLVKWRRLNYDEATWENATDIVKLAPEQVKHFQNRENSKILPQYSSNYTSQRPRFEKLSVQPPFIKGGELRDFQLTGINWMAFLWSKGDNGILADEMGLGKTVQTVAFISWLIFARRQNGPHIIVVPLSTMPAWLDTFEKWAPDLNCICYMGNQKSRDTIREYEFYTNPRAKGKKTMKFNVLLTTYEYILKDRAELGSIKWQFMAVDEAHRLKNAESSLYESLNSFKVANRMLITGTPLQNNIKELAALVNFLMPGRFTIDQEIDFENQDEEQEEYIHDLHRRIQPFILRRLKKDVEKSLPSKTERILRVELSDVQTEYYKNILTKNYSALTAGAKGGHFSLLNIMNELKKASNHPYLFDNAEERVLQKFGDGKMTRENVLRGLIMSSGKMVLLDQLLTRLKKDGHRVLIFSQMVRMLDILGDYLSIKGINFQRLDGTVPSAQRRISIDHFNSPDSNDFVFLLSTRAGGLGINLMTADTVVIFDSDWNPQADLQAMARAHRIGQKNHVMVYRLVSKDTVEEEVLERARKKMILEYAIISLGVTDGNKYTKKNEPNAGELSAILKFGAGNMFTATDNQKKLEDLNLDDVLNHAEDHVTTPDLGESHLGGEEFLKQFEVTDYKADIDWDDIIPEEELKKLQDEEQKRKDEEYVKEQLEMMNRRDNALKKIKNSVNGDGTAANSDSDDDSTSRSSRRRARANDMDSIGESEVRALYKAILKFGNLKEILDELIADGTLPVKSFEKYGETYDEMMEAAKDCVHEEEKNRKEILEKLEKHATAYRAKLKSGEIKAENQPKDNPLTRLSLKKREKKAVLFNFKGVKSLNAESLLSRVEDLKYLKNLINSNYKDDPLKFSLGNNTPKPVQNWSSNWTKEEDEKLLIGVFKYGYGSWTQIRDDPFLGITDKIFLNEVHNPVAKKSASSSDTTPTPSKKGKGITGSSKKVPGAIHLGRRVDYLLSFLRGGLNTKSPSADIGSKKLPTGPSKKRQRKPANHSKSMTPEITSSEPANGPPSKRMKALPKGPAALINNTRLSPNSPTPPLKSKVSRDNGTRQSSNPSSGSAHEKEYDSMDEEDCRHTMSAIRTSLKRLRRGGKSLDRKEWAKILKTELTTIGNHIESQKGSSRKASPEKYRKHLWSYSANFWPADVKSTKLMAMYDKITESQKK

Sequence of Sialic acid-binding Ig-like lectin 9 (Homo sapiens) (Q9Y336 whole entry): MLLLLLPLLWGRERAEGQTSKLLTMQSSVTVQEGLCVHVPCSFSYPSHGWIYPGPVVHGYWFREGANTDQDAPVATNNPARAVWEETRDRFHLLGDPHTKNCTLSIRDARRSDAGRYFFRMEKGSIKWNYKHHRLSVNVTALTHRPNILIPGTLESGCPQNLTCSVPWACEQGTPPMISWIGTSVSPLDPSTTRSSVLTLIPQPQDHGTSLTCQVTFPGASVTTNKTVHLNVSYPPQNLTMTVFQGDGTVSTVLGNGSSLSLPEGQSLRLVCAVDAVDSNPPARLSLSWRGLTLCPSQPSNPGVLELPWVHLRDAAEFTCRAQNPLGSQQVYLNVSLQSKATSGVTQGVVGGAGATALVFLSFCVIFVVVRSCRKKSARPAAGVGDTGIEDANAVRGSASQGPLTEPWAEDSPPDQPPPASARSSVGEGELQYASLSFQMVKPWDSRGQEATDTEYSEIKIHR
Sequence of Protein translocase subunit SecA (Escherichia coli (strain K12)) (P10408 whole entry): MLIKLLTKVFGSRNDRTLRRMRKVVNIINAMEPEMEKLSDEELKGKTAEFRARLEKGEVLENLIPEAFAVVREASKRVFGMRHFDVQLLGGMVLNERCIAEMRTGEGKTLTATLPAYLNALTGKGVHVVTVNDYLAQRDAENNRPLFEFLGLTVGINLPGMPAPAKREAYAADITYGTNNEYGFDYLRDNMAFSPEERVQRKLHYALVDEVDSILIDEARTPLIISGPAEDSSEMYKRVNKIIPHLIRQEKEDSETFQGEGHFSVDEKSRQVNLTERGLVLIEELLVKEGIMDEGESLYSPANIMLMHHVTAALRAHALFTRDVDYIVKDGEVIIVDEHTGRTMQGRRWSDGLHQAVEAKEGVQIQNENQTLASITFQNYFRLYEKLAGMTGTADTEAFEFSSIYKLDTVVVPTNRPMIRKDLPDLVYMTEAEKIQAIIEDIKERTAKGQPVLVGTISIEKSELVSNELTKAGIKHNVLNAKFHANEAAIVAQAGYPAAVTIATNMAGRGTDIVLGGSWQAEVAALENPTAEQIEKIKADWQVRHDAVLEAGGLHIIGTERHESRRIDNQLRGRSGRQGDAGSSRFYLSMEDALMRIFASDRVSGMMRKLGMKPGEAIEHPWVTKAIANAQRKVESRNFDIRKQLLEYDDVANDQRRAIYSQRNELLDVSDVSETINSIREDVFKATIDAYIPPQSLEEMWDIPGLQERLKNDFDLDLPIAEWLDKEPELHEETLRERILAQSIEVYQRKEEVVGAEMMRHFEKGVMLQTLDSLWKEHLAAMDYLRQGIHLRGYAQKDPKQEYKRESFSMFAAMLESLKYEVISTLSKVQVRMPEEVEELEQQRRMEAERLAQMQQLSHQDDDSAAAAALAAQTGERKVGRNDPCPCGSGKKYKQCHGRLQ

In the case of `Cc1cc(C)n(CC(=O)N2CCC(NS(C)(=O)=O)CC2)n1`, the Percent Effect in [1] is -2.87%; in [2], 15.8%; in [3] it was 1.32%; in experiment [4] it was 0.107%; in the experiment with Trypanosoma cruzi it was -1.69%; in experiment [5], -2.3%. Also, the Percent Effect in [6] is 8.69%; in the experiment filed under Homo sapiens it was -0.413%; in [7] it was 5.39%; in experiment [8] it was 12.2%; in experiment [9], -9.21%.

For the molecule `Cc1cc(C[C@@H]2COC[C@@H]2NC(=O)CN2CCCC2)on1`, the Percent Effect in [1] was -4.18%; in [2], 2.74%; in experiment [3], 1.08%; in [4], -9.23%; with Trypanosoma cruzi it was 1.96%; in experiment [5] it was -1.82%. The Percent Effect was -4.61% in experiment [6]; 18.8% in the experiment filed under Homo sapiens; 5.38% in [7]; 10% in [8]; -4.15% in experiment [9].

On to `Cc1ccc(C2CSCCN2C(=O)C2=CCCC2)o1` (stereo unspecified), for which the Percent Effect in [1] was -5.63%; in [2] it was 8.11%; in experiment [3] it was -2.27%; in experiment [4], 26.9%; in the experiment on Trypanosoma cruzi, 0.684%; in experiment [5], 1.24%. Moreover, the Percent Effect in experiment [6] is 2.83%; in the experiment filed under Homo sapiens, -24%; in experiment [7], 1.07%; in experiment [8] it was 6.17%; in [9], -2.84%.

With `N#Cc1ccc(N2CCCN(C(=O)CC3CCCO3)CC2)cc1` (stereo unspecified), the Percent Effect in experiment [1] is -4.45%; in experiment [2] it was 5.41%; in experiment [3], 7.34%; in experiment [4], 18.8%; in the experiment on Trypanosoma cruzi, 5.19%; in [5], -5.61%. Besides, the Percent Effect in experiment [6] is -2.34%; in the experiment listed under Homo sapiens, 10.8%; in experiment [7] it was 0.493%; in [8], 16.1%; in experiment [9], -12.8%.

As for `COc1ccc(C(C)=O)c(OCC(=O)NC(C)c2ccc(F)cc2)c1` (stereo unspecified), the Percent Effect in experiment [1] was -0.739%; in experiment [2], 10.8%; in experiment [3] it was -5.53%; in [4], 8.21%; with Trypanosoma cruzi, 5.77%; in experiment [5], 23.6%. For the same molecule, the Percent Effect in experiment [6] is 9.19%; in the experiment filed under Homo sapiens it was -11.8%; in [7], 0%; in experiment [8] it was 11.1%; in [9], -6.76%.

As for `O=C(NCCn1ccc(-c2ccccn2)n1)C1CC1`, the Percent Effect in experiment [1] is -1.6%; in [2], 0%; in experiment [3], 8.98%; in experiment [4], 2.65%; in the experiment on Trypanosoma cruzi, -3.85%; in [5] it was 5.81%. Moreover, the Percent Effect is 2.79% in [6]; 7.05% in the experiment filed under Homo sapiens; 3.17% in experiment [7]; 3.85% in experiment [8]; -0.508% in experiment [9].

For the molecule `O=C1CC2(CCN(c3nncs3)C2)CN1c1ccccc1` (stereo unspecified), the Percent Effect in experiment [1] is -2.98%; in [2], 5.41%; in [3], -3.44%; in [4], 2.02%; in the experiment on Trypanosoma cruzi, -5.66%; in [5] it was 4.58%. In addition, the Percent Effect is 12.4% in experiment [6]; -3.33% in the experiment filed under Homo sapiens; 4.95% in [7]; 11% in experiment [8]; 0.436% in [9].

Consider `Cn1cc(C2CCCN2C(=O)c2ccc(Br)o2)cn1` (stereo unspecified), for which the Percent Effect in [1] is -4.98%; in experiment [2], 13.2%; in [3], 2.02%; in experiment [4], -8.81%; in the experiment with Trypanosoma cruzi, -3.64%; in [5], 1.08%. Also, the Percent Effect in [6] is 1.27%; in the experiment filed under Homo sapiens it was 16.1%; in experiment [7] it was 0.493%; in [8], 1.24%; in experiment [9], 1.07%.

`CCOCCOc1ccccc1C(=O)N1CCCC(c2ncc[nH]2)C1` (stereo unspecified): the Percent Effect in [1] is -3.41%; in experiment [2], 8.22%; in [3] it was 11.4%; in experiment [4], 0.341%; in the experiment with Trypanosoma cruzi, 0.979%; in experiment [5], 3.64%. Further, the Percent Effect in experiment [6] is 23.2%; in the experiment listed under Homo sapiens, 6.64%; in [7], 8.6%; in experiment [8], 17.5%; in experiment [9], -11.5%.

On to `CC1CCCN(CCNC(=O)c2ccn(-c3ccccc3)n2)C1` (stereo unspecified), for which the Percent Effect was -0.427% in [1]; 18.2% in experiment [2]; 2.11% in experiment [3]; -6.84% in experiment [4]; -8.05% with Trypanosoma cruzi; 4.63% in [5]. Besides, the Percent Effect is 5.07% in experiment [6]; 16.5% in the experiment listed under Homo sapiens; 8.74% in experiment [7]; 12.2% in experiment [8]; -8.6% in experiment [9].

Turning to `Cc1cccnc1CN1CCC(c2nnc(Cn3cccn3)n2C)CC1`, the Percent Effect was -4.04% in experiment [1]; 1.39% in experiment [2]; 0.385% in experiment [3]; -7.79% in experiment [4]; -3.98% in the experiment with Trypanosoma cruzi; 2.21% in experiment [5]. In addition, the Percent Effect in experiment [6] is 8.95%; in the experiment listed under Homo sapiens, -6.28%; in experiment [7], 3.16%; in [8] it was 10.3%; in experiment [9] it was -2.58%.
